Test results from PubChem BioAssay (EPA / NIEHS).
Results filed as inconclusive are left out. Active and inactive are the calls of the source. Rule for the calls, unless noted: active = hit-call score of the fitted dose curve at least 0.9, where 1 is the maximum; inactive = score below 0.9.

Key:
[1] = molecular target: Myc proto-oncogene protein (Homo sapiens) (UniProt P01106); assay: ATG_Myc_CIS: Attagene CIS-FACTORIAL HepG2 Assay for human Myelocytomatosis (Myc) Proto-Oncogene Transcription Factor (AID 2282990); conditions: HepG2, Attagene cis-reporter transcription factor activity; actives raise or lower the signal
Sequence of Myc proto-oncogene protein (Homo sapiens) (P01106 whole entry, looked up): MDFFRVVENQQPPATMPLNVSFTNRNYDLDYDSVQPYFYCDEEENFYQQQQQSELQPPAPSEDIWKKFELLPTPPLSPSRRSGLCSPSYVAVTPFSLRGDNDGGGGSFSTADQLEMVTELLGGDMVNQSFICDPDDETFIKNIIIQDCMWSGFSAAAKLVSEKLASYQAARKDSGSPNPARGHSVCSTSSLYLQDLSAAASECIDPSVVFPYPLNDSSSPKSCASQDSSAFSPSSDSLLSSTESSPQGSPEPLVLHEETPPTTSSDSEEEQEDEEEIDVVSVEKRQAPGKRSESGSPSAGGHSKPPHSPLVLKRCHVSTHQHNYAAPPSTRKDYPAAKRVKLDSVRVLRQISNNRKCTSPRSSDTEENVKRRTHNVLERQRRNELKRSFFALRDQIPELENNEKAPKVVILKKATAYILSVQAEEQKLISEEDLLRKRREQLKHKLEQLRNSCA
Summary of the method: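 Multiplexed cis-reporter transcription in HepG2 cells after 24 h chemical treatment. Reporter mRNA measured by RT-PCR and capillary electrophoresis fluorescence; activity fitted bidirectionally against DMSO control.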

[2] = ATG_NF_kB_CIS: Attagene CIS-FACTORIAL HepG2 Assay for human Nuclear Factor Kappa B (NF-kB) (AID 2282991); conditions: HepG2 Attagene cis-factorial NF-kB reporter mRNA; actives raise or lower the signal
Summary of the method: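 HepG2 cells transiently transfected with multiplexed cis-element reporter units measuring endogenous transcription factor activity; reporter mRNA read 24 h after dosing by RT-PCR, fluorescent labelling, HpaI digestion and capillary electrophoresis. Bidirectional fit against DMSO baseline.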

[3] = ATG_NRF2_ARE_CIS: Attagene CIS-FACTORIAL HepG2 Assay for human Nuclear Factor Erythroid 2 Related Factor 2 (NFR2) response to Antioxidant Response Elements (ARE) (AID 2282992); conditions: HepG2 Attagene ARE/NRF2 reporter, transcription factor activity; actives raise or lower the signal
Summary of the method: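 Fluorescence intensity of reporter-specific cDNA fragments, separated by capillary electrophoresis, reflects mRNA induction in transfected HepG2 cells at 24 h. Activity is fitted bidirectionally, DMSO serving as baseline.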

[4] = ATG_Oct_MLP_CIS: Attagene CIS-FACTORIAL HepG2 Assay for human Octamer-Binding Transcription Factor (Oct) (AID 2282993); conditions: HepG2 Attagene cis-factorial Oct reporter, mRNA; actives raise or lower the signal
Summary of the method: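 HepG2, transient MRTU transfection, cis promoter elements; 24 h dosing; RT-PCR/CE fluorescence read-out of reporter mRNA; fit both directions vs DMSO.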

[5] = molecular target: human Peroxisome Proliferator-activated Receptor alpha (PPARa), PPARA (gene 5465) (UniProt Q07869); assay: ATG_PPARa_TRANS: Attagene TRANS-FACTORIAL HepG2 Assay for human Peroxisome Proliferator-activated Receptor alpha (PPARa) (AID 2283001; active = hit-call score of the fitted dose curve at least 0.9, where 1 is the maximum)
Sequence of human Peroxisome Proliferator-activated Receptor alpha (PPARa), PPARA (gene 5465) (Q07869 whole entry, looked up): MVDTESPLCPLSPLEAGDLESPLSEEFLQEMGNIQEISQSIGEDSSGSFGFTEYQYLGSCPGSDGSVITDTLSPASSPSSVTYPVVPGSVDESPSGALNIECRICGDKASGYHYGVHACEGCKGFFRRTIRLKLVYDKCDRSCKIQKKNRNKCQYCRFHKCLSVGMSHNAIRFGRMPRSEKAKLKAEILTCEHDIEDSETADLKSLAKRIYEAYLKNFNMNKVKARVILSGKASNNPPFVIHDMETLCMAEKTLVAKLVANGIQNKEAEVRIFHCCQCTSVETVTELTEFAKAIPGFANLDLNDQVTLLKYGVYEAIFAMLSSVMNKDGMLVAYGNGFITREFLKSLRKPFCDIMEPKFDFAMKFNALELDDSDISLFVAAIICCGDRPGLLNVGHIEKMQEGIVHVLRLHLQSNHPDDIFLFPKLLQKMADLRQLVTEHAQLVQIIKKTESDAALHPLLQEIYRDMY
Summary of the method: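 Cells (HepG2) are transfected with multiple reporter transcription units, exposed to chemical for 24 h, then total RNA is reverse-transcribed and amplified. Labelled products are quantified by capillary electrophoresis; induction is referenced to DMSO.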

[6] = molecular target: human Peroxisome Proliferator-activated Receptor delta (PPARd), PPARD (gene 5467) (UniProt Q03181); assay: ATG_PPARd_TRANS: Attagene TRANS-FACTORIAL HepG2 Assay for human Peroxisome Proliferator-activated Receptor delta (PPARd) (AID 2283002; active = hit-call score of the fitted dose curve at least 0.9, where 1 is the maximum)
Sequence of human Peroxisome Proliferator-activated Receptor delta (PPARd), PPARD (gene 5467) (Q03181 whole entry, looked up, the tested form may be a part): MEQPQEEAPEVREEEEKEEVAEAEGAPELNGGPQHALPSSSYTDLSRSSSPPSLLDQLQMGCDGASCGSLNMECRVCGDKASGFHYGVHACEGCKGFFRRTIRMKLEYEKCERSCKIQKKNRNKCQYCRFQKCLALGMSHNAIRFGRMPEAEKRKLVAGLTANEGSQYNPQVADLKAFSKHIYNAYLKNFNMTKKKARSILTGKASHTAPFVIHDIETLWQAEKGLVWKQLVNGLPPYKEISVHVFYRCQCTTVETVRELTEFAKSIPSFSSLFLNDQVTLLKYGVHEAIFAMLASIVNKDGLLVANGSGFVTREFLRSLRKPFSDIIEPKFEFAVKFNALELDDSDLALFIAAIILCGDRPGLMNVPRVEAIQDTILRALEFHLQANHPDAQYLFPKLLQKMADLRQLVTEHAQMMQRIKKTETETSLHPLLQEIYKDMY
Summary of the method: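 Multiplexed trans-activation format: HepG2 liver cells expressing exogenous NR-Gal4 chimeras and GAL4-UAS reporters were exposed for 24 h. Reporter mRNA was detected by RT-PCR with capillary electrophoresis fluorescence; activity fitted as gain of signal relative to DMSO.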

[7] = molecular target: Peroxisome proliferator-activated receptor gamma (Homo sapiens) (UniProt P37231); assay: ATG_PPARg_TRANS: Attagene TRANS-FACTORIAL HepG2 Assay for human Peroxisome Proliferator-activated Receptor-gamma (PPARg) (AID 2283007; active = hit-call score of the fitted dose curve at least 0.9, where 1 is the maximum)
Summary of the method: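 HepG2 cells transiently transfected with multiplexed GAL4-UAS reporter units and exogenous chimeric NR-Gal4 proteins; reporter mRNA quantified after 24 h compound exposure by RT-PCR, fluorescent labelling, HpaI digestion and capillary electrophoresis; gain-of-signal fitted versus DMSO baseline.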

[8] = molecular target: Nuclear receptor subfamily 1 group I member 2 (Homo sapiens) (UniProt O75469); assay: ATG_PXR_TRANS: Attagene TRANS-FACTORIAL HepG2 Assay for human Pregnane X Receptor (PXR) (AID 2283008; active = hit-call score of the fitted dose curve at least 0.9, where 1 is the maximum)
Sequence of Nuclear receptor subfamily 1 group I member 2 (Homo sapiens) (O75469 whole entry, looked up, the tested form may be a part): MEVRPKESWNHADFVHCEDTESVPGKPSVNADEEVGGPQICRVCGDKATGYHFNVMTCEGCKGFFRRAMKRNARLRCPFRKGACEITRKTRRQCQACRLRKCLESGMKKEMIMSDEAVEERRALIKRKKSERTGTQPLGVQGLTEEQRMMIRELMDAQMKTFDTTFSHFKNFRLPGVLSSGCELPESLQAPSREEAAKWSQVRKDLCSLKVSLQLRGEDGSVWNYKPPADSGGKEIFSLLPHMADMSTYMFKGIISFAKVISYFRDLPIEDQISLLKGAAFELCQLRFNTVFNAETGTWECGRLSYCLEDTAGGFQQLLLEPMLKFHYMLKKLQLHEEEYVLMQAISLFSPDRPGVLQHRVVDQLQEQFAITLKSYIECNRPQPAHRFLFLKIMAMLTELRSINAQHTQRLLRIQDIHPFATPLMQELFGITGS
Summary of the method: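 Transient HepG2 transfectants carrying multiplexed reporter transcription units; PXR activity read through a Gal4 chimera. 24 h exposure. RT-PCR/CE fluorescence; upward curve fit referenced to DMSO.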

[9] = molecular target: human RAR-related Orphan Receptor beta (RORb), RORB (gene 6096) (UniProt Q92753); assay: ATG_RORb_TRANS: Attagene TRANS-FACTORIAL HepG2 Assay for human RAR-related Orphan Receptor beta (RORb) (AID 2283010; active = hit-call score of the fitted dose curve at least 0.9, where 1 is the maximum)
Sequence of human RAR-related Orphan Receptor beta (RORb), RORB (gene 6096) (Q92753 whole entry, looked up, the tested form may be a part): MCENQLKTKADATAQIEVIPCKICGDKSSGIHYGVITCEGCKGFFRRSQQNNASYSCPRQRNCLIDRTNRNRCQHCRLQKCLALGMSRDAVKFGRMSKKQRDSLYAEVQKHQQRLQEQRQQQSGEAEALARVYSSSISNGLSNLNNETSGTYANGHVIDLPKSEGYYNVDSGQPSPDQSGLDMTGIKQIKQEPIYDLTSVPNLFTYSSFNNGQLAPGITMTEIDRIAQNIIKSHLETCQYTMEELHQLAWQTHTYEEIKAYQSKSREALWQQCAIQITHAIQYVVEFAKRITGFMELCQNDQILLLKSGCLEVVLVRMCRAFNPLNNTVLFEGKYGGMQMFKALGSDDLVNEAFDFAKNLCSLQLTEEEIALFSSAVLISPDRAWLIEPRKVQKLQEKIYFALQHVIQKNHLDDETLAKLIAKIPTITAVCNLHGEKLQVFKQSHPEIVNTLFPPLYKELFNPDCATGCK
Summary of the method: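 Transfect HepG2 with multiple GAL4-UAS reporter transcription units; dose chemicals for 24 h; isolate RNA, reverse-transcribe and PCR-amplify reporter sequences; label, digest and resolve fragments by capillary electrophoresis; fit increases relative to DMSO.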

[10] = molecular target: human RAR-related Orphan Receptor gamma (RORg), RORC (gene 6097) (UniProt P51449); assay: ATG_RORg_TRANS: Attagene TRANS-FACTORIAL HepG2 Assay for human RAR-related Orphan Receptor gamma (RORg) (AID 2283011; active = hit-call score of the fitted dose curve at least 0.9, where 1 is the maximum)
Sequence of human RAR-related Orphan Receptor gamma (RORg), RORC (gene 6097) (P51449 whole entry, looked up, the tested form may be a part): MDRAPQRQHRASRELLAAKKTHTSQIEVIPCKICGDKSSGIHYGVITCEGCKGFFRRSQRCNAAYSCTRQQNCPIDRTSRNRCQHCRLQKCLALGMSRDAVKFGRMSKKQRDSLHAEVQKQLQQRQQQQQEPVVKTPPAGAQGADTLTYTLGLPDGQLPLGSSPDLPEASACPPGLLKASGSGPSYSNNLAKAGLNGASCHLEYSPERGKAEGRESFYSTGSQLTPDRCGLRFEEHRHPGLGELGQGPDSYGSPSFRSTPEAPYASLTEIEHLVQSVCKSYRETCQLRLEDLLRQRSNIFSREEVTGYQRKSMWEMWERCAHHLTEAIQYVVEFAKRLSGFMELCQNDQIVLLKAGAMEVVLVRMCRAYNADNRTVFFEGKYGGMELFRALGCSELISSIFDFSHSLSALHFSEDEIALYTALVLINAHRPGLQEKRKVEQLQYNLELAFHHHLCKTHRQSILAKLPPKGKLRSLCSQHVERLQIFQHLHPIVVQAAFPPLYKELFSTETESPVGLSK
Summary of the method: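 Activity is scored as increase in GAL4-UAS reporter mRNA over DMSO, detected by fluorescent RT-PCR and capillary electrophoresis in HepG2 cells transiently expressing a RORg-Gal4 chimera, 24 h after dosing.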

[11] = molecular target: human Retinoic Acid Receptor gamma (RARg), RARG (gene 5916) (UniProt P13631); assay: ATG_RARg_TRANS: Attagene TRANS-FACTORIAL HepG2 Assay for human Retinoic Acid Receptor gamma (RARg) (AID 2283009; active = hit-call score of the fitted dose curve at least 0.9, where 1 is the maximum)
Sequence of human Retinoic Acid Receptor gamma (RARg), RARG (gene 5916) (P13631 whole entry, looked up, the tested form may be a part): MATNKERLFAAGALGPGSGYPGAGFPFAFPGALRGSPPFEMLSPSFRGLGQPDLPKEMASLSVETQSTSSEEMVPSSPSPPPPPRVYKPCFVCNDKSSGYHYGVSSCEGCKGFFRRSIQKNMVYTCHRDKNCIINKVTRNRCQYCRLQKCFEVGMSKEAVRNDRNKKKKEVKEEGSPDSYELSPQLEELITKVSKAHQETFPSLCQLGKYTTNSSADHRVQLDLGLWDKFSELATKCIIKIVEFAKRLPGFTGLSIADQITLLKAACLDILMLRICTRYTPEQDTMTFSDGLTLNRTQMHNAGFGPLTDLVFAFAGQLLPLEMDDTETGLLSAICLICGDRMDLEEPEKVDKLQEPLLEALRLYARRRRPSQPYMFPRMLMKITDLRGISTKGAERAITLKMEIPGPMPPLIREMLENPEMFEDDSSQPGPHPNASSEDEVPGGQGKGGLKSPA
Summary of the method: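 TRANS format measured activity of exogenous NR-GAL4 fusion (RARg) in transfected HepG2 liver cells after 24 h dosing. Induced reporter RNA was detected by RT-PCR/capillary electrophoresis fluorescence, analysed in the positive direction against DMSO.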

[12] = molecular target: Cellular tumor antigen p53 (Homo sapiens) (UniProt P04637); assay: ATG_p53_CIS: Attagene CIS-FACTORIAL HepG2 Assay for human p53 Transcription Factor (AID 2282994); conditions: HepG2 p53 cis-element reporter, Attagene mRNA; actives raise or lower the signal
Sequence of Cellular tumor antigen p53 (Homo sapiens) (P04637 whole entry, looked up): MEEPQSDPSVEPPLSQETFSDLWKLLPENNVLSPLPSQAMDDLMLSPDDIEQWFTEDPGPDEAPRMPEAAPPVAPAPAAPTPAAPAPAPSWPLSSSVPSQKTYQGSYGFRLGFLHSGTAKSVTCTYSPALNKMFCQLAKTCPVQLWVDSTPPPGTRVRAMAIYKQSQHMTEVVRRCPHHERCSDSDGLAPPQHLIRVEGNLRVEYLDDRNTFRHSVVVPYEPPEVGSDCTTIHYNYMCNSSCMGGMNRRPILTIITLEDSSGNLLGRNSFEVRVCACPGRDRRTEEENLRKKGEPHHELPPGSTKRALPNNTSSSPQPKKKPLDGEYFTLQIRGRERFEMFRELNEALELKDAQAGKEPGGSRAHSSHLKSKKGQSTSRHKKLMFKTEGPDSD
Summary of the method: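 Transiently transfected HepG2 (multiple cis reporter transcription units); exposure 24 h; reporter RNA via RT-PCR, 6-FAM extension, 2 h HpaI digest at 37 C, CE detection; DMSO baseline.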

[13] = BSK_3C_TissueFactor: BioMAP Diversity Plus: 3C Assay for Tissue Factor Biomarker Activity (AID 2282997); conditions: BioMAP 3C HUVEC, tissue factor biomarker readout; actives raise or lower the signal
Summary of the method: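 Cells used were primary human umbilical vein endothelial cells. They were dosed with chemical, and after 24 h Tissue Factor was quantified by ELISA. Curves were fitted bidirectionally with DMSO as baseline.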

[14] = BSK_3C_uPAR: BioMAP Diversity Plus: 3C Assay for Urokinase-type plasminogen activator receptor (uPAR) Biomarker Activity (AID 2282998); conditions: BioMAP 3C HUVEC, uPAR biomarker ELISA; actives raise or lower the signal
Summary of the method: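 A multiplexed primary-cell system built on human umbilical vein endothelium was used, with chemical present for 24 h before reading. Cell-surface uPAR was detected by ELISA; signal change in either direction counted against DMSO.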

[15] = BSK_3C_VCAM1: BioMAP Diversity Plus: 3C Assay for Vascular cell adhesion molecule 1 (VCAM1) Biomarker Activity (AID 2282999); conditions: BioMAP 3C HUVEC, VCAM1 ELISA, cytokine-stimulated; actives raise or lower the signal
Summary of the method: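 Vascular primary endothelium (human umbilical vein) was exposed to chemicals and assayed 24 h later. VCAM-1 levels came from ELISA, with DMSO serving as baseline for bidirectional fitting.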

[16] = BSK_4H_Eotaxin3: BioMAP Diversity Plus: 4H Assay for Eotaxin 3 Biomarker Activity (AID 2283000); conditions: primary human endothelial cells (HUVEC); actives raise or lower the signal
Summary of the method: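 Endothelial primary cells (human umbilical vein) exposed to compound for 24 h. ELISA detection of Eotaxin-3.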

[17] = read-out: Intercellular Adhesion Molecule 1 (ICAM1), ICAM1 (gene 3383); assay: BSK_3C_ICAM1: BioMAP Diversity Plus: 3C Assay for Intercellular Adhesion Molecule 1 (ICAM1) Biomarker Activity (AID 2283003); conditions: primary human endothelial cells (HUVEC); actives raise or lower the signal
Summary of the method: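 Chemicals are dosed onto primary human umbilical vein endothelium (3C system). After 24 h, ICAM-1 is measured by ELISA, and responses are fitted bidirectionally relative to DMSO.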

[18] = BSK_3C_Proliferation: Cell Proliferation Assessment in the BioMAP Diversity Plus: 3C Assay (AID 2283006); conditions: primary human endothelial cells (HUVEC);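 for AC50: potency may reflect either rise or fall in cell number versus DMSO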
Summary of the method: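 Cells (human umbilical vein endothelial, sub-confluent) receive test chemical; after 48 h they are fixed in 10% trichloroacetic acid, stained with 0.1% SRB and read at 560 nm. Activity is referenced to DMSO, fitting increases and decreases.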

[19] = molecular target: Retinoic acid receptor alpha (Homo sapiens) (UniProt P10276); assay: ATG_RARa_TRANS: Attagene TRANS-FACTORIAL HepG2 Assay for human Retinoic Acid Receptor alpha (RARa) (AID 2283005; active = hit-call score of the fitted dose curve at least 0.9, where 1 is the maximum)
Sequence of Retinoic acid receptor alpha (Homo sapiens) (P10276 whole entry, looked up, the tested form may be a part): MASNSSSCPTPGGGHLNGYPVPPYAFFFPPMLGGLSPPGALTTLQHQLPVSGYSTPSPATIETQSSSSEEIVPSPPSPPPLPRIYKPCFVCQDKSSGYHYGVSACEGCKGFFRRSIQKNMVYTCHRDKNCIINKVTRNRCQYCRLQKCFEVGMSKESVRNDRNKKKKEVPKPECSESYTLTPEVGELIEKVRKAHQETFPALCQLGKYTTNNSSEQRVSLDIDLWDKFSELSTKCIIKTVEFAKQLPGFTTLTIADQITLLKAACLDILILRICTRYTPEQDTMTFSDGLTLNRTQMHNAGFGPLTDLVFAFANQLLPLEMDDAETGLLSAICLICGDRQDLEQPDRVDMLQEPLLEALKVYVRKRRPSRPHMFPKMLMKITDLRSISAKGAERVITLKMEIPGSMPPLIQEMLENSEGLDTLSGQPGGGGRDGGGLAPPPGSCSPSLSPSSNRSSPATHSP
Summary of the method: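 HepG2 cells transiently transfected with multiple reporter units expressing chimeric RARα-GAL4 fusion, with GAL4-UAS-driven reporters. After 24 h compound exposure, reporter mRNA induction quantified by RT-PCR and capillary electrophoresis with fluorescent labeling; gain-of-signal fitted relative to DMSO control.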

[20] = molecular target: human Retinoic Acid Receptor beta (RARb), RARB (gene 5915) (UniProt P10826); assay: ATG_RARb_TRANS: Attagene TRANS-FACTORIAL HepG2 Assay for human Retinoic Acid Receptor beta (AID 2283004; active = hit-call score of the fitted dose curve at least 0.9, where 1 is the maximum)
Sequence of human Retinoic Acid Receptor beta (RARb), RARB (gene 5915) (P10826 whole entry, looked up, the tested form may be a part): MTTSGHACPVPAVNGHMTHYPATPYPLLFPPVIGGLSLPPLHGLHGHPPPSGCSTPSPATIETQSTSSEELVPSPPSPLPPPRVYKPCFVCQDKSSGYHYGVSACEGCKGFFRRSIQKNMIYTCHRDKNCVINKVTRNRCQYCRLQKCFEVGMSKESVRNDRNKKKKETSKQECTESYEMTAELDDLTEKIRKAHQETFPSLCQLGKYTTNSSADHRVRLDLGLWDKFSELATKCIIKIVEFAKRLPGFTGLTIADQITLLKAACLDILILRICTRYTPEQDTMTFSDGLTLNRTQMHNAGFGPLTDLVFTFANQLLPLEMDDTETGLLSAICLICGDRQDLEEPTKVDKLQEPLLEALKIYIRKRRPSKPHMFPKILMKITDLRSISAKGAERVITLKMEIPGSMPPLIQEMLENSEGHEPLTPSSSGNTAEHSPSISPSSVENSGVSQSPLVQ
Summary of the method: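 HepG2, transient MRTU transfection, NR–Gal4 chimera, 24 h treatment; RT-PCR plus CE fluorescence detection of reporter mRNA; gain of signal vs DMSO.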

Measured: AC50

COCCOC(=O)c1ccccc1C(=O)OCCOC
inactive: [1] | [2] | [3] | [4] | [5] | [6] | [7] | [8] | [9] | [10]

CC(=O)CC(=O)Nc1ccccc1
inactive: [1] | [2] | [3] | [4] | [5] | [6] | [7] | [8] | [9]

CC(=O)C(C)O (stereo not drawn)
inactive: [1] | [2] | [3] | [4] | [5]

O=C1OC(=O)c2c(Br)c(Br)c(Br)c(Br)c21
inactive: [1] | [2] | [4] | [5] | [6] | [7] | [8] | [11]
active: [3] 100 µM

COc1cccc(OC)c1O
inactive: [1] | [2] | [3] | [4] | [12] | [8]

NCC1CCCC(CN)C1 (stereo not drawn)
inactive: [1] | [2] | [3] | [4] | [5] | [6] | [7] | [8]

CCCCCCCCSCCO
active: [3] 186 µM | [7] 33.8 µM
inactive: [1] | [2] | [4] | [5] | [6] | [8]

CCCCCCCCCC(=O)OC
active: [7] 57.1 µM
inactive: [1] | [2] | [3] | [4] | [5] | [8] | [10]

O=C1OC[C@H](Cc2cccc(O)c2)[C@H]1Cc1cccc(O)c1
active: [8] 7.35 µM
inactive: [1] | [2] | [3] | [4] | [13] | [14] | [15] | [16] | [6] | [17] | [18] | [7] | [11] | [9]

C=C(C)C(=O)OCC(CC)(COC(=O)C(=C)C)COC(=O)C(=C)C
inactive: [1] | [2] | [4] | [13] | [14] | [15] | [16] | [17] | [8]
active: [3] 51.4 µM | [18] 13.9 µM | [7] 98.5 µM

C=C(C)C1CC=C(C)C(=O)C1 (stereo not drawn)
inactive: [1] | [2] | [3] | [4] | [5] | [19] | [7] | [8]

CC(=O)NCCO
inactive: [1] | [2] | [3] | [4] | [12] | [8] | [11]

CCCCN(CCCC)C(=O)N(CCCC)CCCC
inactive: [4] | [5] | [6] | [11]
active: [1] 48.7 µM | [2] 52.8 µM | [3] 61.6 µM | [13] 6.23 µM | [14] 10.7 µM | [15] 8.82 µM | [16] 9.73 µM | [17] 10.7 µM | [18] 4.03 µM | [7] 15.9 µM | [8] 0.445 µM

Nc1ccn([C@H]2CS[C@@H](CO)O2)c(=O)n1
inactive: [1] | [2] | [3] | [4] | [12] | [11] | [10]

Cc1[nH]c(=O)c(C#N)cc1-c1ccncc1
inactive: [1] | [2] | [3] | [4] | [5] | [6] | [7] | [8] | [10]

CCOC(=O)C1OC1c1ccccc1 (stereo not drawn)
inactive: [1] | [3] | [4] | [7] | [8] | [10]
active: [2] 47 µM | [12] 64.4 µM

CN(C)C(=S)SC(=S)N(C)C
inactive: [1] | [2] | [4] | [13] | [5] | [6] | [17] | [8] | [9] | [10]
active: [3] 22.9 µM | [14] 31.8 µM | [15] 19.9 µM | [16] 31.4 µM | [18] 19.9 µM | [7] 20.9 µM

CCCCCCCCCCCC(=O)OC[C@@H](O)[C@H]1OC[C@H](O)[C@H]1O
inactive: [1] | [2] | [3] | [4] | [5] | [6] | [20] | [19] | [7] | [11]

CC(=O)O[C@H]1C[C@@H]2CC[C@@]1(C)C2(C)C
inactive: [1] | [2] | [3] | [4] | [5] | [20] | [19] | [7] | [8] | [11]

Nc1ccc(Cl)c([N+](=O)[O-])c1
inactive: [1] | [2] | [3] | [4] | [5] | [7] | [8] | [10]

O=[N+]([O-])c1cccc(Cl)c1
inactive: [1] | [2] | [3] | [4] | [12] | [11]

C=CC(=C)CCCC(C)(C)OC(C)=O
inactive: [1] | [2] | [3] | [4] | [5] | [20] | [7] | [8] | [10]
